# In PubChem BioAssay (NCATS):
# A number with no mark means an inactive call. Inconclusive results are not listed. The source made the active and inactive calls. Calls follow the shape of the dose curve; as a rule, active = well fitted curve in the direction sought with a large enough effect; inconclusive = small, poorly fitted or top-dose-only effect, or another doubt; inactive = no such curve, though single readings can be large; an effect the other way counts as inactive or inconclusive.
# Assays:
# [1] = Primary qHTS for inhibitors of nuclear receptor binding SET domain protein 2 (NSD2) in an isogenic RCH-ACV NSD2 p.E1099K mutant (9B) (AID 1645876); also: nearly all actives have a fitted effect of over 70% in size; also: potency is read from the fitted curve at half-maximal effect
# [2] = Primary qHTS for inhibitors of nuclear receptor binding SET domain protein 2 (NSD2) in an RCH-ACV wild type WT cells (2C) (AID 1645877); also: nearly all actives have a fitted effect of over 70% in size; also: potency is read from the fitted curve at half-maximal effect
# [3] = target: Glutathione peroxidase 1 (Homo sapiens) (UniProt P07203); assay: Primary qHTS Assay for Inhibitors of Recombinant Selenoprotein Glutathione Peroxidase 1 (GPX1) (AID 1845191); also: nearly all actives have a fitted effect of over 65% in size; as to activity, negative = inhibition: % is scaled to controls: 0 for no effect and ±100 for the full control effect
# Chain of Glutathione peroxidase 1 (Homo sapiens) (P07203 whole entry, looked up): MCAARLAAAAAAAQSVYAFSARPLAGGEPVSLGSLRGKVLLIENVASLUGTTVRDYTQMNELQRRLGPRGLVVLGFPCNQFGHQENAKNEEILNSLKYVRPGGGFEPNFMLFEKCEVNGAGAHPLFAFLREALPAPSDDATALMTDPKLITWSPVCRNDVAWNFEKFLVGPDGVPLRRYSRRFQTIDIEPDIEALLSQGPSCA
# Outline: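 GPX1 10 nM, GR 100 nM, GSH 1 mM, NADPH 0.5 mM, CHP 0.5 mM (final). 30-min cpd preincubation, RT. Ex340/Em450 read t=0, t=15 min.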
# [4] = target: Phospholipid hydroperoxide glutathione peroxidase GPX4 (Homo sapiens) (UniProt P36969); assay: Primary qHTS Assay for Inhibitors of Recombinant Selenoprotein Glutathione Peroxidase 4 (GPX4) (AID 1845192); also: nearly all actives have a fitted effect of over 65% in size; as to activity change, negative = inhibition: % is scaled to controls: 0 for no effect and ±100 for the full control effect
# Chain of Phospholipid hydroperoxide glutathione peroxidase GPX4 (Homo sapiens) (P36969 whole entry, looked up): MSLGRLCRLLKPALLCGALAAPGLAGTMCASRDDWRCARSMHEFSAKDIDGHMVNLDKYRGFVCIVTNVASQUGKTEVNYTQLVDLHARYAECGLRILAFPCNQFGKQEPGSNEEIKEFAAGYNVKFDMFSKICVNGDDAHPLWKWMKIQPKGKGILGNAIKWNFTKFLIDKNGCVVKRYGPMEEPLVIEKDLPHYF
# Outline: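 qHTS, GR-coupled: GPX4 200 nM + cpd 30 min RT → GSH 1 mM, NADPH 0.5 mM, GR 100 nM → CHP 0.5 mM start; fluor 340/450 at t0 and t15 min; no-enzyme wells as control.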
# [5] = target: Luciferin 4-monooxygenase (Photinus pyralis) (UniProt P08659); assay: Primary firefly luciferase (FLuc) qHTS assay for identification of artifact compounds. (AID 1845220); settings: outcome: dose series up to 54.1 µM unless noted; also: nearly all actives have a fitted effect of over 60% in size;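 as to activity change, negative = inhibition: plate controls were DMSO vehicle for no effect and no enzyme for full effect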
# Outline: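 Reaction readout was CCD-imaged luminescence, taken 5 min after adding 10 nM purified firefly enzyme to compound-treated wells holding 10 uM luciferin and ATP in pH 7.6 buffer.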
# [6] = Primary fluorescence-based thiol-reactive (MSTI) qHTS assay for identification of artifact compounds. (AID 1845221); also: nearly all actives have a fitted effect of over 65% in size; also: potency is read from the fitted curve at half-maximal effect;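 as to activity change, negative = thiol reactive: thiol-reactive compounds lower the probe fluorescence signal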
# Outline: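 In PBS pH 7.4 with 2% DMSO, each compound met 4 uM MSTI for one hour at ambient temperature, shielded from light, before fluorescence detection.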
# [7] = system: Nanoluciferase (engineered Oplophorus gracilirostris luciferase); assay: Primary Nanoluciferase (NLuc) qHTS assay for identification of artifact compounds. (AID 1845222);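 also: NLuc secreted into diluted conditioned medium of S16 cells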
# Outline: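 Concentration-response data were obtained by luminescence after 5 min with Nano-Glo substrate at 1:100. The enzyme was diluted S16 NLuc-expressing cell medium, preincubated with compound for 15 min at RT. Curves were fitted with a 4-parameter Hill model.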
# CRL-7250 = normal cell line; assay: Cytotoxic Profiling of Annotated Libraries Using Quantitative High-Throughput Screening (AID 1296008); settings: Five cell lines viability, CellTiter-Glo ATP luminescence, 48-72 h; max response: hits give low values; also: nearly all actives have a fitted effect of over 60% in size; also: potency is read from the fitted curve at half-maximal effect; as to max response: % is scaled to controls: 0 for no effect and ±100 for the full control effect
# Outline: (§1)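 Compounds were pin-transferred onto cells and incubated 48 or 72 hr at 37 degree Celsius, 95% humidity. CellTiter-Glo was added, plates sat 10 min at room temperature, then ATP-coupled luminescence was imaged as the viability read-out.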
# HEK293 = assay: as above; settings: Five cell lines viability, CellTiter-Glo ATP luminescence, 48-72 h; max response: hits give low values
# Outline: as §1
# HaCat = assay: as above; settings: Five cell lines viability, CellTiter-Glo ATP luminescence, 48-72 h; max response: hits give low values
# Outline: as §1
# KB-3-1 = assay: as above; settings: Five cell lines viability, CellTiter-Glo ATP luminescence, 48-72 h; max response: hits give low values
# Outline: as §1
# NIH3T3 = assay: as above; settings: Five cell lines viability, CellTiter-Glo ATP luminescence, 48-72 h; max response: hits give low values
# Outline: as §1
# C33A = assay: Primary qHTS to identify gynecologic anti-cancer compounds using libraries of approved drugs and bioactive compounds (AID 1345084); settings: Gynecologic cancer cell panel viability, ATPlite luminescence, 48 h; series mostly up to 57.5 µM; also: nearly all actives have a fitted effect of over 55% in size; also: potency is read from the fitted curve at half-maximal effect
# Outline: (§2)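 Five-concentration response, 48 h; readout is ATP-driven luciferase luminescence.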
# CASKI = assay: as above; settings: Gynecologic cancer cell panel viability, ATPlite luminescence, 48 h; series mostly up to 57.5 µM
# Outline: as §2
# Es-2 = assay: as above; settings: Gynecologic cancer cell panel viability, ATPlite luminescence, 48 h; series mostly up to 57.5 µM
# Outline: as §2
# Hek293T = assay: as above; settings: Gynecologic cancer cell panel viability, ATPlite luminescence, 48 h, control line for the selectivity index; series mostly up to 57.5 µM
# Outline: as §2
# OV90 = assay: as above; settings: Gynecologic cancer cell panel viability, ATPlite luminescence, 48 h; series mostly up to 57.5 µM
# Outline: as §2
# PA-1 = assay: as above; settings: Gynecologic cancer cell panel viability, ATPlite luminescence, 48 h; series mostly up to 57.5 µM
# Outline: as §2
# Tov-21-G = assay: as above; settings: Gynecologic cancer cell panel viability, ATPlite luminescence, 48 h; series mostly up to 57.5 µM
# Outline: as §2
# Tov112D = assay: as above; settings: Gynecologic cancer cell panel viability, ATPlite luminescence, 48 h; series mostly up to 57.5 µM
# Outline: as §2
smiles,measurement,setting,value
CC(=O)OC[C@]12C[C@H](O)C(C)=C[C@H]1O[C@@H]1[C@H](O)[C@@H](O)[C@@]2(C)[C@]12CO2,Potency,[1],898 nM (active)
same,Potency,[2],713 nM (active)
same,Potency,[3],inactive
same,Potency,[4],inactive
same,outcome,[5],inactive
same,Potency,[6],inactive
same,Potency,[7],inactive
same,Potency,CRL-7250,4040 nM (active)
same,Potency,HEK293,1.01 µM (active)
same,Potency,HaCat,10.1 µM (active)
same,Potency,KB-3-1,2.27 µM (active)
same,Potency,NIH3T3,1.43 µM (active)
same,Potency,C33A,5.62 µM (active)
same,Potency,CASKI,7940 nM (active)
same,Potency,Es-2,6.31 µM (active)
same,Potency,Hek293T,1.78 µM (active)
same,Potency,OV90,12.6 µM (active)
same,Potency,PA-1,2 µM (active)
same,Potency,Tov-21-G,8.91 µM (active)
same,Potency,Tov112D,10000 nM (active)
CO[C@@H]1C[C@H](O[C@H]2CC[C@@]3(C)C(CCC4C3CC[C@]3(C)[C@@H](C5=CC(=O)OC5)[C@@H](OC(C)=O)CC43O)C2)O[C@H](C)[C@@H]1O[C@H]1O[C@H](CO[C@@H]2O[C@H](CO)[C@@H](O)[C@H](O)[C@H]2O)[C@@H](O)[C@H](O)[C@H]1O (stereo not given in full),Potency,[1],346 nM (active)
same,Potency,[2],774 nM (active)
same,Potency,[3],inactive
same,Potency,[4],inactive
same,"activity change, negative = inhibition",[5],-3.37% [at 11.6 µM]
same,"activity change, negative = thiol reactive",[6],43.8% [at 11.5 µM]
same,"activity, negative = inhibition",[7],1.29% [at 11.6 µM]
same,Potency,CRL-7250,491 nM (active)
same,Potency,HEK293,0.873 µM (active)
same,Potency,HaCat,1.55 µM (active)
same,Potency,KB-3-1,0.979 µM (active)
same,max response,NIH3T3,-8.42%
same,Potency,C33A,0.631 µM (active)
same,Potency,Es-2,1.26 µM (active)
same,Potency,Hek293T,2 µM (active)
same,Potency,PA-1,2 µM (active)
same,Potency,Tov-21-G,0.794 µM (active)
same,Potency,Tov112D,316 nM (active)
CC(=O)OC[C@]12C[C@H](OC(=O)CC(C)C)C(C)=C[C@H]1O[C@@H]1[C@H](O)[C@@H](OC(C)=O)[C@@]2(C)[C@@]12CO2,Potency,[1],22.4 nM (active)
same,Potency,[2],10 nM (active)
same,Potency,[3],inactive
same,Potency,[4],inactive
same,outcome,[5],inactive [at 25.7 µM]
same,Potency,[6],inactive
same,Potency,[7],inactive
same,Potency,CRL-7250,89.3 nM (active)
same,Potency,HEK293,0.0224 µM (active)
same,Potency,HaCat,0.224 µM (active)
same,Potency,KB-3-1,0.0355 µM (active)
same,Potency,NIH3T3,0.0502 µM (active)
same,Potency,CASKI,199 nM (active)
same,Potency,Es-2,0.1 µM (active)
same,Potency,Hek293T,0.112 µM (active)
same,Potency,OV90,2.51 µM (active)
same,Potency,Tov-21-G,0.224 µM (active)
same,Potency,Tov112D,224 nM (active)
C=CCN1CC[C@]23c4c5ccc(O)c4O[C@H]2[C@@H](O)CC[C@@]3(O)[C@H]1C5,Potency,[1],inactive
same,Potency,[2],inactive
same,Potency,[3],inactive
same,Potency,[4],inactive
same,outcome,[5],inactive
same,Potency,[6],inactive
same,Potency,[7],inactive
same,max response,CRL-7250,-15.6%
same,max response,HEK293,-13.2%
same,max response,HaCat,3.65%
same,max response,KB-3-1,3.34%
same,max response,NIH3T3,-28.6%
same,Potency,C33A,inactive
same,Potency,CASKI,inactive
same,Potency,Es-2,inactive
same,Potency,Hek293T,inactive
same,Potency,OV90,inactive
same,Potency,PA-1,inactive
same,Potency,Tov-21-G,inactive
same,Potency,Tov112D,inactive
C[C@@H]1C[C@@H](O)[C@]2(O)O[C@@H]3C[C@@]4(C=O)C(CC[C@@H]5C4CC[C@]4(C)[C@@](O)(C6=CC(=O)OC6)CC[C@]54O)C[C@H]3OC2O1 (stereo not given in full),Potency,[1],709 nM (active)
same,Potency,[2],1120 nM (active)
same,Potency,[3],inactive
same,Potency,[6],9.22 µM (active)
same,Potency,[7],inactive
same,Potency,CRL-7250,796 nM (active)
same,Potency,HEK293,1.12 µM (active)
same,Potency,HaCat,5.02 µM (active)
same,Potency,KB-3-1,2.24 µM (active)
same,max response,NIH3T3,-15.7%
same,Potency,C33A,2.82 µM (active)
same,Potency,Es-2,3.55 µM (active)
same,Potency,Hek293T,3.16 µM (active)
same,Potency,Tov-21-G,1.78 µM (active)
same,Potency,Tov112D,891 nM (active)
CNc1ccc2oc(C[C@H]3O[C@@]4(CC[C@H]3C)O[C@H](C(C)C(=O)c3ccc[nH]3)[C@H](C)C[C@H]4C)nc2c1C(=O)O (stereo not given in full),Potency,[1],16300 nM (active)
same,Potency,[2],14500 nM (active)
same,Potency,[4],inactive
same,outcome,[5],inactive
same,Potency,[6],2.38 µM (active)
same,Potency,[7],inactive
same,Potency,CRL-7250,5800 nM (active)
same,Potency,HEK293,1.3 µM (active)
same,Potency,HaCat,7.31 µM (active)
same,Potency,KB-3-1,2.31 µM (active)
same,Potency,NIH3T3,3.66 µM (active)
same,Potency,C33A,11.2 µM (active)
same,Potency,Es-2,10 µM (active)
same,Potency,Hek293T,8.91 µM (active)
same,Potency,OV90,12.6 µM (active)
same,Potency,PA-1,4.47 µM (active)
same,Potency,Tov-21-G,11.2 µM (active)
CC(=O)OC[C@]12C[C@H](O)C(C)=C[C@H]1O[C@@H]1[C@H](O)[C@@H](OC(C)=O)[C@@]2(C)[C@]12CO2,Potency,[1],6.4 nM (active)
same,Potency,[3],inactive
same,Potency,[4],inactive
same,Potency,[6],inactive
same,Potency,[7],inactive
same,Potency,CRL-7250,36 nM (active)
same,Potency,HEK293,0.0081 µM (active)
same,Potency,HaCat,0.0904 µM (active)
same,Potency,KB-3-1,0.0321 µM (active)
same,Potency,NIH3T3,0.0453 µM (active)
same,Potency,C33A,0.447 µM (active)
same,Potency,CASKI,31.6 nM (active)
same,Potency,Es-2,0.199 µM (active)
same,Potency,Hek293T,0.0891 µM (active)
same,Potency,OV90,12.6 µM (active)
same,Potency,PA-1,1.78 µM (active)
same,Potency,Tov-21-G,0.178 µM (active)
same,Potency,Tov112D,100 nM (active)
CC1CCCC(=O)CCC/C=C/c2cc(O)cc(O)c2C(=O)O1 (stereo not given),Potency,[1],inactive
same,Potency,[4],inactive
same,outcome,[5],inactive
same,Potency,[6],14.7 µM (active)
same,Potency,[7],inactive
same,max response,CRL-7250,3.12%
same,max response,HEK293,-3.13%
same,max response,HaCat,2.86%
same,outcome,KB-3-1,inactive
same,max response,NIH3T3,-2.03%
same,Potency,C33A,inactive
same,Potency,CASKI,inactive
same,Potency,Es-2,inactive
same,Potency,Hek293T,inactive
same,Potency,OV90,inactive
same,Potency,Tov-21-G,inactive
same,Potency,Tov112D,inactive
C[N@@+]1(CC2CC2)CC[C@]23c4c5ccc(O)c4O[C@H]2C(=O)CC[C@@]3(O)[C@H]1C5,Potency,[1],inactive
same,Potency,[2],inactive
same,Potency,[6],inactive
same,Potency,[7],inactive
same,max response,CRL-7250,2.78%
same,max response,HEK293,0.678%
same,max response,HaCat,-19.5%
same,outcome,KB-3-1,inactive
same,max response,NIH3T3,2.77%
same,Potency,C33A,inactive
same,Potency,CASKI,inactive
same,Potency,Es-2,inactive
same,Potency,Hek293T,inactive
same,Potency,OV90,inactive
same,Potency,PA-1,inactive
same,Potency,Tov-21-G,inactive
same,Potency,Tov112D,inactive
